A selection: hits, their analogues and other compounds. The true share with any hit is near 8.1%.
ClpP mod – qHTS Assay for Activators of ClpP; purified B. subtilis ClpP, FRET peptide cleavage, 20 min; Potency, µM (top dose mostly 57.5 µM), for inactives: top-dose activity change, negative = active; ATP-dependent Clp protease proteolytic subunit (Bacillus subtilis (strain 168)), P80244; 340,000 compounds, 1.9% hits; active = well fitted falling curve with a large enough effect; inconclusive = small, poorly fitted or top-dose-only effect; inactive = no such curve, though single readings can be large or run the other way; also: the source files actives as falling curves though it sought activators and does not explain the sign; nearly all actives have a fitted effect of over 65% in size
Target sequence (P80244 whole entry, looked up): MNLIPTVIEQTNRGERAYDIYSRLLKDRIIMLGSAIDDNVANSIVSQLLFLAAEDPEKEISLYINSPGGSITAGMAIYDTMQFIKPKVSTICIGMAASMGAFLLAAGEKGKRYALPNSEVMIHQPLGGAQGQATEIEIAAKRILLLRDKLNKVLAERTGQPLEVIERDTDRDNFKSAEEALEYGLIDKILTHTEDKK
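FRET quenching reversal measured ClpP activation: 10 microg/mL B. subtilis ClpP at pH 8 with the FRET-FV decapeptide, read at 430 nm after 320 nm excitation. The 20-min minus 0-min signal was scaled between DMSO/no-enzyme wells and ADEP (5.8 microM final).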
Sfp inh – inhibitors of Bacillus subtilis Sfp phosphopantetheinyl transferase; Q9F4F7; Biochemical Sfp PPTase activity, qHTS; Potency, µM, without a hit: largest response in the series, negative = inhibition, hits mostly inhibitors; 310,000 compounds, 3.5% hits;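 also: the enzyme is Sfp with the accession as filed and its product quenches rhodamine fluorescence; 0% = enzyme reaction without inhibitor and -100% = no enzyme wells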
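Buffer: 50 mM Hepes-Na pH 7.6, 10 mM MgCl2, 0.01% Nonidet P-40, 0.01% BSA. Enzyme 15 nM, pre-exposed to compound 15 min; substrates then added and fluorescence change tracked over 30 min.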
Epigenetic derep – epigenetic control regulation, reporter derepression; murine LDR cells, GFP reporter derepression, 30 h; Potency, µM (top dose mostly 53.9 µM), inactives show top-dose GFP activation, hits mostly activators; 280,000 compounds, 0.2% hits; AID 1865; also: % of control where 0% means no effect; nearly all actives have a fitted effect of over 60% in size
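Murine LDR cells carrying a silenced, genomically integrated CMV-driven GFP reporter were exposed to compound for 30 hours at 37 C. After PBS washes, GFP-positive cells (20–120 um objects) were counted by laser-scanning microplate cytometry.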
VP16 counter – inhibits Gal4-VP16 luciferase reporter, ROR gamma counter-screen; Drosophila S2 Gal4-VP16 UAS-luciferase, luminescence, 20 h; Potency, µM (doses to about 53.6 µM), for the others: top-dose activity, negative = inhibition, usual class: inhibitors; 310,000 compounds, 3.5% hits;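 also: Gal4-VP16 expression switched on by copper sulfate through the metallothionein promoter; % is scaled to controls: 0 for no effect and ±100 for the full control effect; nearly all actives have a fitted effect of over 50% in size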
PINK1 modulator – modulators of PINK1 expression; PINK1 immunofluorescence, high-content cytometry, 24 h; Potency, µM (top dose mostly 76.6 µM), inactives show top-dose activation (PINK1 increase), usual class: activators; 410,000 compounds, 0.2% hits; AID 624263; active = well fitted activation curve with a large enough effect; inconclusive = small, poorly fitted or top-dose-only effect; cell line not stated here; also: % of control where 0% means no effect; nearly all actives have a fitted effect of over 65% in size
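Decision-based qHTS: stable cells, 24 h exposure to five compound concentrations, CCCP as control. Fixed cells stained for PINK1 plus nuclear, mitochondrial and cell markers, cytometer read.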
RORg inh – blocks mouse ROR gamma transcriptional activity; Drosophila S2 Gal4-RORgamma UAS-luciferase reporter, 20 h; AID 2551; 310,000 compounds, 5.4% hits; Potency, µM (highest dose often 53.6 µM), for inactives: at the top dose activity change, negative = inhibition, most hits filed as inhibitors; also: % is scaled to controls: 0 for no effect and ±100 for the full control effect; nearly all actives have a fitted effect of over 60% in size
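Stable Schneider cell line, Gal4 DNA-binding domain fused to ROR gamma, UAS-luciferase. Cmpd 1 hr RT → CuSO4 700 uM final → 20 hr RT → luciferase reagent 10 min → luminescence.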
Active calls of the source: *; ? = inconclusive; . = no result given; ! = not confirmed by another sample; [ ] = another dose, or the depositor's remark. Unless noted, calls follow the shape of the dose curve; as a rule, active = well fitted curve in the direction sought with a large enough effect; inconclusive = small, poorly fitted or top-dose-only effect, or another doubt; inactive = no such curve, though single readings can be large; an effect the other way counts as inactive or inconclusive. Potency is read from the fitted curve at half-maximal effect.

SMILES	ClpP mod	Sfp inh	Epigenetic derep	VP16 counter	PINK1 modulator	RORg inh
O=C(Nc1ccc(Cl)cc1Cl)c1cnn2c1NC(=C1CC1)C=C2C(F)F	-1%	.	.	.	-1%	.
Cc1cc(=O)[nH]c2n[nH]c(-c3ccccc3)c12	25µM*	15%	2%	11%	-2%	?
CCCC(=O)Nc1sc(Cc2ccccc2)c(C)c1C(N)=O	-1%	13µM*	-3%	10%	0%	?
COc1ccc(-n2nc(C(=O)N3CCN(c4cccc(C)c4C)CC3)c3c4ccccc4n(C)c3c2=O)cc1	-4%	.	0%	.	3%	.
COc1cc(OC)c(N(C)S(=O)(=O)c2cccc(C(=O)NC3=NCCS3)c2)cc1Cl	.	9%	0%	?	7%	10µM*
CCN(CC)CCn1c(SCC(=O)Nc2ccc3c(c2)CCC3)nc2ccccc2c1=O	-18%	.	.	.	1%	.
Cc1c(C(=O)N2CCCC2)sc2ncnc(NCCN(C)C)c12	.	.	.	.	1%	.
CCOc1ccc(NC(=O)CSc2nc3nc(C)cc(C)n3n2)cc1	-3%	15%	.	11µM*	2%	?
CCOc1ccc(-n2c(SCC(=O)Nc3cccc(Cl)c3)nc3c(oc4ccccc43)c2=O)cc1	-2%	.	7%	.	4%	.
CCN(CCCNC(=O)Cn1ncc2c3ccccc3n(C)c2c1=O)c1cccc(C)c1	-8%	.	-1%	.	0%	.
O=C(NC(=S)NCc1ccc2c(c1)OCO2)c1ccccc1	-2%	-6%	0%	18µM*	0%	20µM*
Nc1nonc1NN=C1CCCCC1	-1%	79µM*	0%	?	0%	-5%
Cn1cnc([N+](=O)[O-])c1Sc1ncnc2nc[nH]c12	.	79µM*!	0%	-6%	3%	6%
c1cncc(CNC2CCCc3ccccc32)c1 (stereo not drawn)	-1%	-3%	-1%	-1%	1%[38.3 µM]	15%
CCCCCCC[n+]1ccc(/C=C/c2c(C)[nH]c3ccccc23)c2ccccc21	-2%	.	.	.	.	.
CCOC(=O)C(C)Sc1nc(-c2cccs2)ccc1C#N (stereo not drawn)	13µM*	?	1%	12%	7%	-11%
CC1(C)CC(=O)C(C=Nc2ccc(O)c(N=CC3=C(O)CC(C)(C)CC3=O)c2)=C(O)C1	-1%	8%	9%	-1%	2%	-14%
COc1ccc(C2C3=C(CCCC3=O)Nc3n[nH]c(C)c32)cc1OC (stereo not drawn)	.	19%	-2%	4%	-1%	18%
Cc1ccc(NC(=O)CN(Cc2ccccc2)S(=O)(=O)c2ccc3nc(C)sc3c2)c(C)c1	0%	.	1%	.	1%	.
O=c1oc2ccc3ccccc3c2cc1-c1nc2c(s1)CCc1ccccc1-2	-24%	.	.	.	1%	.
Nc1ccccc1NC1=CC(=O)CC(c2ccco2)C1 (stereo not drawn)	1%	8.9µM*	0%	?	-3%	?
C=CCN1C(=O)/C(=C/c2ccc(N(C)C)cc2)S/C1=N\c1nnc(CC)s1	.	7%	13µM*	2%	.	1%
O=S(=O)(Nc1cccc2cccnc12)C1CC1	.	.	.	.	-2%	.
Cc1nc(N2CCOCC2)c(C#N)c2c1COC(C)(C)C2	32µM*	14%	-1%	18%	3%[38.3 µM]	12%
CCc1nnc(NC(=O)c2ccncc2)s1	0%	8%	-1%	20%	3%	4%
CCOc1c2ccc(C(=O)NCC34CC5CC(CC(C5)C3)C4)cc2nn1CC	4%	-3%	-2%	11µM*	0%	?
CN(C)c1ccc(/C=C/c2ccnc3ccc(Cl)cc23)cc1	2%	.	.	.	2%	.
Nc1ccc(-c2ccc3ccccc3n2)cc1	.	-25%	-1%	11µM*	.	-20%

Screens as filed in PubChem BioAssay.
